NPC1 prom act – activators of NPC1 promoter; Huh7 NPC1 promoter luciferase reporter, 24 h; Potency, µM (top dose mostly 9.22 µM), without a hit: at the top dose activation, hits mostly activators; 320,000 tested, 2.4% active; further: % of control where 0% means no effect; nearly all actives have a fitted effect of over 60% in size
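Stable NPC1-promoter luciferase Huh7 line; cpd (DMSO) 24 h, 37 °C, 5% CO2; Amplite luciferase reagent 10 min RT; luminescence readout. qHTS format.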
FLuc counter – counter-screen for miR-21 project: firefly luciferase inhibitors or activators. P08659. purified FLuc, Km substrates, luminescence inhibition. Potency, µM (top dose mostly 57.5 µM), for the others: at the top dose activity change, negative = inhibition, usual class: inhibitors. 360,000 tested, 6.9% active. AID 588342;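 further: plate controls were vehicle for no effect and reference inhibitor for full effect; nearly all actives have a fitted effect of over 55% in size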
Target sequence (P08659 whole entry, looked up): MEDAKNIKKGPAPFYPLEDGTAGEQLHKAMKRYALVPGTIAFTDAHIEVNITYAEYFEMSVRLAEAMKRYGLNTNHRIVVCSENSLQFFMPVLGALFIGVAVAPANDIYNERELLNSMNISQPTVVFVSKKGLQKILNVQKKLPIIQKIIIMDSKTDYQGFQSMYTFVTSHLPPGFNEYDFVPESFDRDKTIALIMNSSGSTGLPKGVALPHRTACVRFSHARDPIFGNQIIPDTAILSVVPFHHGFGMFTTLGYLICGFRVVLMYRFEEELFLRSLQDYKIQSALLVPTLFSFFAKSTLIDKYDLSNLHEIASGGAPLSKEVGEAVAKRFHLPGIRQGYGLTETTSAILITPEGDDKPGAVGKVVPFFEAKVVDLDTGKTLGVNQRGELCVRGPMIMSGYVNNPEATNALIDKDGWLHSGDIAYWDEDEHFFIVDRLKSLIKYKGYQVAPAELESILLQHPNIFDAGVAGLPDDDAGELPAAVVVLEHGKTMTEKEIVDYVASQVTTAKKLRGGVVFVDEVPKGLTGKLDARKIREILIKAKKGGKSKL
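Purified P. pyralis luciferase (10nM final) with 10uM D-luciferin and 10uM ATP (Km levels) in 50mM Tris acetate pH 7.5, 10mM Mg acetate, 0.01% Tween-20, 0.05% BSA; qHTS 6-point titration, ~60 µM downward; luminescence read.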
Luc counter – blocks Kinase-Glo luciferase, a counter-screen artifact; 200,000 tested, 0.28% active; Kinase-Glo luciferase, ATP luminescence, 8 min; Potency, µM (top dose mostly 38.3 µM), without a hit: top-dose activity change, negative = inhibition, hits mostly inhibitors; further: on the % scale 0 is the no-effect control and ±100 the full control effect; nearly all actives have a fitted effect of over 60% in size
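Light output from Kinase-Glo luciferase with luciferin and 10 uM ATP in 50 mM imidazole pH 7.2, KCl, MgCl2, Tween 20, BSA; compound pin-delivered, 8-min ambient incubation, then luminescence read.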
ELG1 genotoxic – genotoxicity induction in ELG1-luciferase HEK293T cells; Potency, µM (top dose mostly 46 µM), inactives show at the top dose activity change, positive = activation, most hits filed as activators; 330,000 tested, 1.3% active; HEK293T ELG1-luciferase reporter, luminescence, 16 h; further: % of control where 0% means no effect; nearly all actives have a fitted effect of over 60% in size
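ELG1-luciferase HEK293T cells, 2,000/well; compound pinned in; 16 hr, 37 °C, 5% CO2; ONE-Glo, 30 min RT; luminescence on CCD imager.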
Rab9 promoter act – activators of Rab9 promoter; Huh7 Rab9 promoter-luciferase reporter, luminescence, 24 h; Potency, µM (top dose mostly 9.22 µM), for inactives: at the top dose activation, negative = inhibition, usual class: activators; 320,000 tested, 2.8% active; AID 485297; further: % of control where 0% means no effect; nearly all actives have a fitted effect of over 60% in size
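Huh7 cells stably carrying a Rab9 promoter-luciferase reporter, 1500 cells per well in OP-MEM I with 10% FBS, treated with compound 24 hours at 37C. Luciferase activity read by luminescence after 10 minutes with Amplite reagent.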
SMN2 splice enh – SMN2 splice variant enhancement; HEK293 SMN2-luciferase splicing reporter, luminescence, 30-36 h; Potency, µM (top dose mostly 46.1 µM), for the others: top-dose activity change, positive = activation, most hits filed as activators; 210,000 tested, 2.8% active; further: % of control where 0% means no effect; nearly all actives have a fitted effect of over 55% in size
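HEK293 cells carry an SMN2 minigene-luciferase reporter in which exon 7 inclusion puts luciferase in frame. Cells were seeded at 2000 cells/well, attached for 10-12 hours, then exposed to compounds for 30-36 hours at 37C before ONE-Glo luminescence.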
* = called active by the depositor; [ ] = another dose, or the depositor's remark. Hits are enriched below; roughly 7.3% of the tested compounds scored in any of these assays. The call rests on the fitted dose curve; in most records, active means well fitted curve in the direction sought with a large enough effect; inconclusive means small, poorly fitted or top-dose-only effect, or another doubt; inactive means no such curve, though single readings can be large; an effect the other way counts as inactive or inconclusive. Potency means the concentration at half of the fitted maximal effect.

Cc1ccc(C(=O)Nc2ccsc2C(=O)O)cc1 was read as NPC1 prom act 0.71µM*, FLuc counter 2.7µM*, ELG1 genotoxic 23µM* and Rab9 promoter act 0.45µM*.
`O=C(COc1ccc2c(c1)OCO2)Nc1ccc2c(c1)oc1ccccc12` gave NPC1 prom act 9%, FLuc counter -2%, Luc counter 4%, ELG1 genotoxic 5% and Rab9 promoter act 12%.
For O=C(CS(=O)(=O)c1nc(-c2ccc(Cl)cc2)cn1-c1ccccc1)Nc1ccc(F)cc1F the results were FLuc counter 21µM* and SMN2 splice enh 14µM*.
CCC1CCc2c(sc(NC(=O)c3cnccn3)c2C(N)=O)C1 (stereo unspecified) was read as NPC1 prom act 26%, FLuc counter 2.4µM*, ELG1 genotoxic 15% and Rab9 promoter act 25%.
O=C(N/N=C/c1cccc(O)c1)c1ccc2c(c1)OCCO2 was read as NPC1 prom act inconclusive, FLuc counter 1.7µM*, ELG1 genotoxic inconclusive and Rab9 promoter act -1%.
For CC(C)C(=O)Nc1ccc(C(=O)Nc2nnc(C(C)(C)C)s2)cc1 the results were NPC1 prom act -3%, FLuc counter -7%, Luc counter 1%, ELG1 genotoxic 1%, Rab9 promoter act -2% and SMN2 splice enh 12%.
N#C/C(=C/c1ccco1)c1nc2ccccc2s1 was read as NPC1 prom act 18%, FLuc counter 1.9µM*, Luc counter inconclusive, ELG1 genotoxic 16µM*, Rab9 promoter act 3.5µM* and SMN2 splice enh inconclusive.
Screening O=C(Nc1ccc(-c2nc3ncccc3o2)cc1)c1ccco1 returned NPC1 prom act 2.5µM*, FLuc counter 8.5µM*, Luc counter 0%, ELG1 genotoxic inconclusive, Rab9 promoter act 1.6µM* and SMN2 splice enh inconclusive.
Screening O=C(CCC(=O)OCC(=O)c1ccc(Br)cc1)NC1CCCCC1 returned NPC1 prom act -1%, FLuc counter inconclusive, Luc counter -1%, ELG1 genotoxic -1%, Rab9 promoter act 5% and SMN2 splice enh -8%.
For COc1ccc(NC(=O)Cc2coc3ccc4ccccc4c23)cc1S(=O)(=O)N1CCOCC1 the results were NPC1 prom act -4%, FLuc counter 13µM*, Luc counter 1%, ELG1 genotoxic 0%, Rab9 promoter act -5% and SMN2 splice enh -17%.
`Cc1ccc2cc(/C=C/C(=O)c3ccco3)c(Cl)nc2c1` gave NPC1 prom act inconclusive, FLuc counter inconclusive, ELG1 genotoxic inconclusive and Rab9 promoter act 2.5µM*.
Screening CCn1cc(C(=O)NCc2ccccc2OC)c(=O)c2cc(S(=O)(=O)N3CCCCC3)ccc21 returned FLuc counter -6% and SMN2 splice enh 1%.
`O=S(=O)(c1ccc(N=C2NN=C(c3cc(F)ccc3F)CS2)cc1)N1CCOCC1` gave NPC1 prom act -11%, FLuc counter -9%, ELG1 genotoxic -8% and Rab9 promoter act -18%.
Screening O=C(Nc1cc(NC(=O)c2ccccc2F)ccc1Cl)c1ccccc1 returned NPC1 prom act 4%, FLuc counter 15µM*, ELG1 genotoxic -6% and Rab9 promoter act 9%.
`CC(=O)Nc1ccc(C)c([N+](=O)[O-])c1` gave NPC1 prom act -6%, FLuc counter -2%, Luc counter -1%, ELG1 genotoxic 3% and Rab9 promoter act -7%.
For Cc1cc(/C=N/NC(=O)CC2(C)OCCO2)c(C)n1-c1cc(Cl)cc(Cl)c1 the results were NPC1 prom act -1%, FLuc counter -3%, Luc counter -2%, ELG1 genotoxic 1%, Rab9 promoter act -8% and SMN2 splice enh -30%.
Screening COc1ccccc1OCCCOc1ccc(C)cc1Br returned NPC1 prom act inconclusive, FLuc counter 4.8µM*, Luc counter 15%, ELG1 genotoxic 18µM*, Rab9 promoter act inconclusive and SMN2 splice enh inconclusive.
For CC(C)n1cnnc1SCC(=O)Nc1ccc(N2CCCCC2)cc1 the results were NPC1 prom act -3%, FLuc counter 6µM*, ELG1 genotoxic inconclusive and Rab9 promoter act 2%.
Screening O=C(Nc1ccc(-c2nnc(-c3ccccc3)o2)cc1)C(F)(F)F returned NPC1 prom act 1.6µM*, FLuc counter inconclusive, Luc counter -3%, ELG1 genotoxic inconclusive and Rab9 promoter act 1.3µM*.
CN(C)/C=C(\C#N)C(=O)N/N=C/c1ccc(F)cc1 was read as NPC1 prom act 10%, FLuc counter 17µM*, Luc counter -2%, ELG1 genotoxic 4%, Rab9 promoter act 10% and SMN2 splice enh 5%.
For CS(=O)(=O)c1ccc2nc(NC(=O)c3cc([N+](=O)[O-])cc([N+](=O)[O-])c3)sc2c1 the results were NPC1 prom act 12%, FLuc counter inconclusive, ELG1 genotoxic -2% and Rab9 promoter act 2%.
`COc1ccc(C/C(C)=N/NC(=S)Nc2ccc(C(C)C)cc2)cc1` gave NPC1 prom act 0%, FLuc counter inconclusive, Luc counter 0%, ELG1 genotoxic -1%, Rab9 promoter act -3% and SMN2 splice enh -21%.
C[C@@H]1C[C@H]2[C@H]3C[C@@H](F)C4=CC(=O)C=C[C@]4(C)[C@@]3(Cl)[C@@H](O)C[C@@]2(C)[C@@H]1C(=O)COC(=O)C(C)(C)C was read as Luc counter 1%[17.1 µM] and SMN2 splice enh -6%[20.6 µM].
`CCOc1ccc(NC(=O)c2cccnc2Cl)c([N+](=O)[O-])c1` gave NPC1 prom act 1%, FLuc counter 0%, Luc counter -2%, ELG1 genotoxic 3%, Rab9 promoter act 2% and SMN2 splice enh 1%.
`COc1ccc(/C(C)=N/Nc2nc3ccccc3nc2C)cc1OC` gave NPC1 prom act 20%, FLuc counter 3µM*, ELG1 genotoxic 1% and Rab9 promoter act 3%.
O=C(/C=C/c1ccc[nH]1)c1ccccc1 was read as NPC1 prom act 23%, FLuc counter 12µM*, Luc counter -6%, ELG1 genotoxic 8%, Rab9 promoter act inconclusive and SMN2 splice enh -6%.
Screening CC(C)Cn1c(-c2cccc(Br)c2)nc2ccccc21 returned FLuc counter -17% and SMN2 splice enh -12%.
O=C(NC(=S)NCC1CCCO1)c1ccccc1Br (stereo unspecified) was read as NPC1 prom act -4%, FLuc counter 1%, Luc counter -3%, ELG1 genotoxic 5%, Rab9 promoter act -3% and SMN2 splice enh 2%.
For Cc1ccc(-c2nc3sc(CCNC(=O)c4ccc(Br)o4)c(C)n3n2)cc1 the results were FLuc counter 11µM*.

Source: PubChem (National Center for Advancing Translational Sciences (NCATS))
